Compound activity as filed in PubChem BioAssay.
Compounds with a hit are over-represented: about 11% of the library has one in this group of screens.
PLK1 PBD inh = qHTS for Inhibitors of PLK1-PDB (polo-like kinase 1 - polo-box domain): Primary Screen. Potency, µM, inactives show max response, negative = inhibition, usual class: inhibitors. Plk1 PBD binding of FITC phosphopeptide, fluorescence polarization. 2.8% of 360,000 active; further: series mostly up to about 57 µM; on the % scale 0 is the no-effect control and ±100 the full control effect; nearly all actives have a fitted effect of over 65% in size
JMJD2A Tudor = qHTS Assay for Inhibitors of JMJD2A-Tudor Domain. AlphaScreen JMJD2A-Tudor / H3K4me3 peptide binding. Potency, µM (top dose mostly 114 µM), for inactives: top-dose activity change, negative = inhibition, hits mostly inhibitors. 4.4% of 390,000 active. AID 504339, 2011; further: on the % scale 0 is the no-effect control and ±100 the full control effect; nearly all actives have a fitted effect of over 50% in size
VDR inhibitor = Inhibitors of the vitamin D receptor (VDR): qHTS; Potency, µM, inactives show max response, negative = inhibition, most hits filed as inhibitors; Vitamin D3 receptor (Homo sapiens), P11473; VDR-SRC2-3 peptide fluorescence polarization, 2 h; 0.93% of 400,000 active; further: on the % scale 0 is the no-effect control and ±100 the full control effect
Target sequence (P11473 whole entry, looked up): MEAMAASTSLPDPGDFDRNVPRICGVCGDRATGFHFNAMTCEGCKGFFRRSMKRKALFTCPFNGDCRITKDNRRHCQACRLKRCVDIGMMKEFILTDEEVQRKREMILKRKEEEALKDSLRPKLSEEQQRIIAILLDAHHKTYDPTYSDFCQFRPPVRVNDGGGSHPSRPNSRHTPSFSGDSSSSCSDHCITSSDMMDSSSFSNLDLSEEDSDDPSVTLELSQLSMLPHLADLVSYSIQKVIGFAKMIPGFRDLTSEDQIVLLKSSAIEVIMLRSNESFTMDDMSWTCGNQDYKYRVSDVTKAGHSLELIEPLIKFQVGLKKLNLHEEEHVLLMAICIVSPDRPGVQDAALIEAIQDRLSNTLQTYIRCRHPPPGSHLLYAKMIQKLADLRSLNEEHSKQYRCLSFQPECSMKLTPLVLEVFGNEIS
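Reagent solutions, kept cold and dark, are dispensed first; compounds are then pinned in at 23 nl, plates briefly spun, and incubated 2 h at ambient temperature. Inhibition of VDR–SRC2-3 peptide binding is read by fluorescence polarization.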
G9a inh = qHTS Assay for Inhibitors of Histone Lysine Methyltransferase G9a; G9a H3K9 monomethylation, AlphaScreen, 2 h; Potency, µM (doses to about 102 µM), inactives show top-dose activity, negative = inhibition, usual class: inhibitors; 8.8% of 350,000 active; AID 504332, 2011; further: on the % scale 0 is the no-effect control and ±100 the full control effect; nearly all actives have a fitted effect of over 75% in size
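Using a bead-based AlphaScreen, monomethylated H3K9 product from 2 h room-temperature reactions (G9a 20 nM, peptide 500 nM, SAM 20 uM) was detected with 0.5 ug/mL rabbit anti-H3K9me1 antibody.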
BAZ2B block = qHTS Assay for Inhibitors of BAZ2B; Potency, µM (top dose mostly 114 µM), for inactives: top-dose activity change, negative = inhibition, usual class: inhibitors; AlphaScreen BAZ2B-H3K14Ac peptide displacement; 4.4% of 360,000 active; further: on the % scale 0 is the no-effect control and ±100 the full control effect; nearly all actives have a fitted effect of over 60% in size
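Multi-concentration screen (max 110 uM) measuring displacement of acetylated histone H3 peptide from BAZ2B by AlphaScreen, using 50 nM protein, 50 nM peptide and 10 ug/mL streptavidin donor plus Ni-chelate acceptor beads.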
HP1b binding inh = HTS for Inhibitors of HP1-beta Chromodomain Interactions with Methylated Histone Tails | Potency, µM (series often up to 114 µM), for the others: at the highest dose activity change, negative = inhibition, usual class: inhibitors | 0.56% of 390,000 active | AID 540317, 2011 | AlphaScreen HP1-beta / biotin-H3K9me3 peptide binding; further: nearly all actives have a fitted effect of over 70% in size
Target sequence (P83916 whole entry, looked up): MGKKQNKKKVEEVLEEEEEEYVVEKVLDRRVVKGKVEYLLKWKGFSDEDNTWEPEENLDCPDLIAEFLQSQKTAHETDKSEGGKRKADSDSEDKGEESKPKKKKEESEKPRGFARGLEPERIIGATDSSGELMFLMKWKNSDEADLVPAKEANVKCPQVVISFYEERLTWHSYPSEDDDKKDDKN
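AlphaScreen: HP1-beta (50 nM) preformed 30 min with biotin-H3(1-18)K9me3 peptide (50 nM) in PBS pH 7.4, 0.01% Tween-20. Compound added for 30 min at RT, then streptavidin donor/nickel chelate acceptor beads (10 ug/mL) for 30 min.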
An asterisk follows results filed as active; ? = inconclusive; · = no result given; [ ] = remark or other dose. The call rests on the fitted dose curve; in most records, active means well fitted curve in the direction sought with a large enough effect; inconclusive means small, poorly fitted or top-dose-only effect, or another doubt; inactive means no such curve, though single readings can be large; an effect the other way counts as inactive or inconclusive. Potency means the concentration at half of the fitted maximal effect.

SMILES	PLK1 PBD inh	JMJD2A Tudor	VDR inhibitor	G9a inh	BAZ2B block	HP1b binding inh
Cc1cc(OCc2nc3ccccc3s2)ccc1N	10.6µM*	?	?	10µM*	39.8µM*	?
CCOc1ccccc1/C=N/N1CCN(Cc2ccccc2)CC1	-15.8%	56.2µM*	-7.5%	·	50.1µM*	?
O=C(CSc1n[nH]c(-c2ccccc2Cl)n1)NCCc1ccccc1	·	-14.0%	8.6%	-4.7%[59 µM]	0.8%	17.5%[57 µM]
CN1CCN(c2ccc(NC(=O)c3ccc(Cl)cc3)cn2)CC1	-3.6%	-6.2%	4.4%	?	-26.0%	8.7%
COc1cccc(NC(=S)/C(=C(\[O-])c2ccc(C)c([N+](=O)[O-])c2)[n+]2ccccc2)c1	-27.3%	?	8.3%	?	?	-22.4%
COc1cc(C(=O)NCC(=O)OCC(=O)c2cccc3ccccc23)cc(OC)c1OC	-16.3%	-4.5%	-5.9%	70.8µM*	-24.3%	7.2%
COc1ccccc1CNC(=O)COC(=O)Cn1cnc2ccccc21	-12.8%	-7.4%	-5.4%	-38.6%	-31.9%	25.2%
CC(Sc1nnc(-c2ccc(O)cc2)o1)C(=O)Nc1cccc2ccccc12 (stereo not drawn)	-25.3%	-18.9%[57.1 µM]	-18.8%	12.6µM*	-30.2%	-3.7%
CC[n+]1c(/C=C/c2ccc(OC(C)=O)c(OC)c2)ccc2ccccc21	-9.7%	?	-29.5%	25.1µM*	-7.7%	-27.2%
Cc1cc(/C=C2/NC(=O)NC2=O)c(C)n1-c1ccc(C#N)cc1	18.9µM*	-16.5%[11.4 µM]	?	?	?	-15.4%
Cc1ccccc1NC(=O)CSc1nnc2ccc(-c3ccccn3)nn12	-5.3%	-8.2%	13.2%	-34.8%	6.6%	47.2%
COc1ccccc1N1CCN(C(=O)C(C)CS(=O)(=O)c2ccc3c(c2)NC(=O)CS3)CC1 (stereo not drawn)	-1.6%	21.0%	-15.6%	?	56.2µM*	38.1%
Cc1ccc(-n2c(C)cc(C(=S)N3CCOCC3)c2C)cc1C	?	44.7µM*	-13.6%	·	50.1µM*	?
COC(=O)[C@@]1(Cc2ccc(OC)cc2)[C@H]2c3cc(C(=O)N(C)C)n(CCc4ccc(OC)c(Br)c4)c3C[C@H]2CN1C(=O)c1ccccc1	·	·	·	39.8µM*	?	·
CN(C)C(CNC(=O)c1cc(S(=O)(=O)N(C)c2ccccc2)ccc1Cl)c1cccs1 (stereo not drawn)	-8.5%	-19.5%	-4.4%	?	-18.5%	22.7%
Cc1ccc(S(=O)(=O)c2nc(-c3ccccc3Cl)oc2N2CCN(C)CC2)cc1	-3.5%	50.1µM*	-12.0%	·	·	?
NC(=O)CC(NC(=O)Cc1ccc(Br)cc1)c1ccc(N2CCC(N3CCCCC3)CC2)c([N+](=O)[O-])c1 (stereo not drawn)	-0.2%	-20.3%	-12.9%	56.2µM*	-34.0%	25.3%
CCCCCNC(=O)c1ccc2c(=O)[nH]c3c(C(=O)NCC4CCCO4)sc(=S)n3c2c1 (stereo not drawn)	26.7µM*	-33.1%[57.1 µM]	-8.3%	?	-38.6%	?
O=C1/C(=C\c2c(NCCOCCO)nc3ccccn3c2=O)SC(=S)N1Cc1ccco1	36.2%	-22.6%	15.8%	39.8µM*	?	-2.5%
CC(C)c1ccc(C2C3=C(COC3=O)Nc3cc4c(cc32)OCO4)cc1 (stereo not drawn)	1.6%	-15.8%	1.0%	·	0.1%	11.4%
c1ccc2c(c1)ncn2-c1cncnc1	-12.7%	·	·	·	·	·
CCc1cccc(CC)c1-n1c(-c2cccnc2)n[nH]c1=S	-2.9%	?	-18.8%	?	-22.5%	22.3%
CNC(=S)NNC(=O)CCn1nc(C)c(Br)c1C	-10.1%	-16.7%	-14.8%	0.7%[59 µM]	-2.9%	22.3%
O=C1NC2=C(CCc3ccccc32)C(c2ccccc2)N1 (stereo not drawn)	-23.0%	-17.1%	-13.8%	44.7µM*	-2.7%	45.0%
Cc1cc(C2N=C(N)Nc3nc4ccccc4n32)c(C)n1-c1ccccc1Cl (stereo not drawn)	-1.1%	?	-5.3%	?	?	-6.2%
SMILES	PLK1 PBD inh	JMJD2A Tudor	VDR inhibitor	G9a inh	BAZ2B block	HP1b binding inh
Cc1ccc(S(=O)(=O)NNC(=S)NCC2CCCO2)cc1 (stereo not drawn)	-2.0%	-13.8%	3.3%	25.1µM*	-15.1%	-15.6%
O=C(CN(C(=O)C1COc2ccccc2O1)c1ccccc1)NCC1CCCO1 (stereo not drawn)	-2.4%	-8.3%	-8.0%	19.7%[59 µM]	4.5%	19.9%
COc1ccc(S(=O)(=O)N2CCOC23CCN(S(=O)(=O)c2c(C)cc(C)cc2C)CC3)cc1	1.5%	-20.3%	0.3%	-25.3%	4.9%	-15.9%
CN1CCN(C(CNC(=O)C(=O)Nc2ccccc2C#N)c2ccc3c(c2)OCO3)CC1 (stereo not drawn)	·	-11.6%	2.3%	3.2%[59 µM]	3.6%	9.9%[57 µM]
CS(=O)(=O)N(CC(=O)NCCSCc1cccc(Cl)c1)c1ccccc1F	-4.4%	-14.3%	-4.9%	14.6%[0.501 µM]	1.7%	24.1%
O=C(Cc1cccc(NC(=O)C2CCCN(C(=O)C3CCCCC3)C2)c1)Nc1ccc(C(=O)N2CCCCC2)cc1 (stereo not drawn)	2.4%	-9.4%	-10.2%	·	·	51.0%
CN(C1CCCCC1)S(=O)(=O)c1ccc(=S)[nH]c1	21.2µM*	-19.5%	50.1µM*	-17.9%[12.7 µM]	30.9%	-10.7%
Cc1cc(NS(=O)(=O)c2ccc(NC(=S)NC(=O)c3cccnc3)cc2)no1	-13.8%	31.6µM*	-0.5%	44.7µM*	?	6.8%
COC(=O)c1cc2c(N)c(C(=O)c3ccccc3)sc2nc1C(OC)OC	-0.1%	6.3%	4.3%	23.1%[59 µM]	-0.7%	85.2%
CSCC[C@H](NC(=O)[C@@H](NC(=O)[C@H](CCC(=O)O)NC(=O)[C@H](CCSC)NC(=O)[C@H](CC(N)=O)NC(=O)[C@H](CCC(=O)O)NC(=O)[C@H](CC(N)=O)NC(=O)[C@H](CO)NC(=O)[C@H](C)N)[C@@H](C)O)C(=O)O	·	·	-8.7%	·	·	·
O=[N+]([O-])c1cc2oc3c(c2c(C=NCc2ccncc2)c1O)CCCC3	?	56.2µM*	?	?	35.5µM*	?
COc1ccc(C(N)c2nccc3cc(OC)c(OC)cc23)cc1OC (stereo not drawn)	2.3%	56.2µM*	5.5%	·	14.1µM*	48.4%
